Only a selection was taken, and hits are over-represented in it overall.
Shiga inhibitor – inhibitors of Shiga toxin in Vero cells; Vero cells, Shiga toxin protein synthesis inhibition reporter; inhibition, % at 38.7 µM; actives 9.2% (n = 290,000); AID 2315; in the data active = inhibition mostly above about 28%, no sharp cut-off; inactive = mostly below about 43%; also: 0% is about no effect
Giardia FBPA inh – inhibitors of Giardia lamblia fructose-1,6-bisphosphate aldolase | purified Giardia FBPA | AID 2451 | A8B2U2 | actives 0.71% (n = 290,000) | Potency, µM (titrated, usually from 59.6 µM), for the others: at the top dose activity, negative = inhibition, usual class: inhibitors; also: potency is read from the fitted curve at half-maximal effect; % is scaled to controls: 0 for no effect and ±100 for the full control effect; nearly all actives have a fitted effect of over 55% in size
Target sequence (A8B2U2 whole entry, looked up): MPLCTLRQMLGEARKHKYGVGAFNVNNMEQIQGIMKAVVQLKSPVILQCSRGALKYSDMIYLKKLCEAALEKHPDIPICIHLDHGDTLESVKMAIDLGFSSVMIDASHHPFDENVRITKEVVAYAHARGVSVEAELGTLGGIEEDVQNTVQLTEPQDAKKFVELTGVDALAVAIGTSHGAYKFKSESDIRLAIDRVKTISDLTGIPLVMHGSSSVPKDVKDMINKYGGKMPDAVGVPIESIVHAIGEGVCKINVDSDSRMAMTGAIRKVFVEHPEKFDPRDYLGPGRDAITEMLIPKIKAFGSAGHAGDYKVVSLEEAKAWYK
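40 nM FBPA preincubated 10 min at RT with compound (up to 57.5 uM final), then substrate plus GAPDH/TPI/NAD/arsenate coupling and diaphorase/resazurin added. Fluorescence read after 20 min at RT, 525/598 nm.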
LmPK inhibitor – blocks Leishmania mexicana pyruvate kinase activity. Q27686. purified LmPK, Kinase-Glo ATP luminescence, 1 h. Potency, µM (doses to about 57.5 µM), inactives show at the highest dose activity change, negative = inhibition, most hits filed as inhibitors. actives 0.37% (n = 290,000). AID 1721; also: potency is read from the fitted curve at half-maximal effect; % is scaled to controls: 0 for no effect and ±100 for the full control effect
Target sequence (Q27686 whole entry, looked up): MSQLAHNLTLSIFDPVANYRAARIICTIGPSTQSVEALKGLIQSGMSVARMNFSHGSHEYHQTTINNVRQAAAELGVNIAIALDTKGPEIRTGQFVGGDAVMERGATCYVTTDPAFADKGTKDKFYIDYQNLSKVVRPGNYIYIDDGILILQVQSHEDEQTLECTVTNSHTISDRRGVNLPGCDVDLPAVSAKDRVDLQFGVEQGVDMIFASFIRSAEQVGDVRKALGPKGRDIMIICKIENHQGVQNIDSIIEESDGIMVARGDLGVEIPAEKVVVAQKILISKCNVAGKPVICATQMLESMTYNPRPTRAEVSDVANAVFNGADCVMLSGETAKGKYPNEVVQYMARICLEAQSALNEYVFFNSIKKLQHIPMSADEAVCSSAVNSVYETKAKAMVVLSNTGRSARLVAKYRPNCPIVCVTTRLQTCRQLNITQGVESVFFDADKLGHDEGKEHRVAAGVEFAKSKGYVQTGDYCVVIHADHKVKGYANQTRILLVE
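0.1 nM LmPK, 0.5 mM PEP, 0.1 mM ADP; 50 mM imidazole pH 7.2, 7 mM MgCl2, 50 mM KCl; 1 h RT. Kinase-Glo luminescence readout, normalized to no-enzyme (full inhibition) and uninhibited wells.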
Tb PYK inh – blocks Trypanosoma brucei pyruvate kinase | actives 0.12% (n = 410,000) | AID 624173 | TbPYK enzyme, Kinase-Glo Plus ATP luminescence, 45 min | Potency, µM (top dose mostly 76.8 µM), without a hit: at the highest dose activity, negative = inhibition, actives largely listed as inhibitors | Q57TT1; also: potency is read from the fitted curve at half-maximal effect; % is scaled to controls: 0 for no effect and ±100 for the full control effect; nearly all actives have a fitted effect of over 50% in size
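Luminescent Kinase-Glo Plus end-point after 45 min room-temperature reaction of T. brucei pyruvate kinase started with 130 uM ADP (final). Buffer TEA 50 mM pH 7.2 with KCl, MgCl2, BSA, Tween-20; titration-based qHTS with fitted concentration-effect curves.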
RE007 growth inh – less growth of the S. pombe RE007 Vpr strain; S. pombe RE007 Vpr strain, BacTiter-Glo ATP luminescence, 24 h; Potency, µM (highest dose often 92.2 µM), without a hit: at the highest dose activity change, negative = less growth, usual class: inhibitors; actives 0.21% (n = 360,000); AID 651644; active = well fitted falling curve with a large enough effect; inconclusive = small, poorly fitted or top-dose-only effect; inactive = no such curve, though single readings can be large or run the other way; also: potency is read from the fitted curve at half-maximal effect; % is scaled to controls: 0 for no effect and ±100 for the full control effect; nearly all actives have a fitted effect of over 50% in size
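Fission yeast RE007 carrying one integrated HIV-1 vpr copy, seeded at OD 0.01 in PMG+AL medium with 23 nL pinned compound. Grown 24 h at 30 degrees; viability read by BacTiter-Glo luminescence after 5 min.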
CHX counter – counter-screen for Shiga toxin inhibitors: cycloheximide protein synthesis inhibition. cell reporter, cycloheximide protein synthesis inhibition counterscreen. max response, %. actives 12% (n = 300,000); in the data active = max response mostly above about 13%, no sharp cut-off; inactive = mostly below about 14%; also: read at 38.3 µM for the half of the compounds with a filed dose; 0% is about no effect
* hit, by the source's call; ? = inconclusive; / = not tested or not shown; [ ] = remark or other dose. Unless noted, calls follow the shape of the dose curve; as a rule, active = well fitted curve in the direction sought with a large enough effect; inconclusive = small, poorly fitted or top-dose-only effect, or another doubt; inactive = no such curve, though single readings can be large; an effect the other way counts as inactive or inconclusive.

SMILES | Shiga inhibitor | Giardia FBPA inh | LmPK inhibitor | Tb PYK inh | RE007 growth inh | CHX counter
O=C1CSC2(C(=O)N(Cc3ccccc3)c3ccccc32)N1c1ccc(Cl)cc1 (centres undefined) | / | / | / | -9.4% | / | /
COCCn1c(C)cc(C(=O)CSc2nc3ccccc3c(=O)[nH]2)c1C | 91.7* | -9.0% | -5.7% | -4.2% | -6.5% | 52.5*
N#C/C(=N\Nc1cccc(C(F)(F)F)c1)C(=O)c1ccsc1 | 93.7* | -8.6% | -1.0% | 2.7% | -19.2% | 67.6*
CCOc1ccc(C(=O)NCC(c2ccc3c(c2)OCO3)N2CCN(c3ccc(F)cc3)CC2)cc1 (centres undefined) | / | / | / | -1.0% | / | /
C=CCNC(=O)c1c(Cl)cnn1-c1ccc(C)cc1 | 69.2* | 2.1% | 1.7% | -0.2% | -4.5% | 44.2*
OCC1CCCN(C(=S)NCCc2ccccc2)C1 (centres undefined) | 35.7 | 2.5% | -1.3% | -13.2% | 19.7% | 32.7*
O=C(NCCc1nc2ccccc2n1CCOc1ccc(Cl)cc1)C1CCCCC1 | 11.7 | / | / | / | / | 10.7
COc1ccc(-c2csc(NC(=O)COC(=O)c3ccco3)n2)cc1 | 42.7* | -12.3% | 1.6% | -1.6% | -6.9% | 49.5*
CCC/C(=N\NC(=O)c1csc(C)c1C)c1cccs1 | 83.9* | -0.5% | 6.9% | -3.0% | 1.6% | 35.8*
Cn1c(C(=O)N2CCN(c3ncccn3)CC2)cc2c(=O)n(C)c3ccccc3c21 | -5.4 | 17.7µM* | 5.0% | -3.9% | -8.1% | -1.9
CCN(CC)c1nc2ccccc2nc1C(=O)Nc1ccc(C(C)=O)cc1 | / | / | / | -1.9% | / | /
COC(=O)c1cc(NS(=O)(=O)c2ccc3c(c2)OCCO3)ccc1Cl | / | / | / | 2.1% | / | /
CO[C@H]1COC(=O)C/C=C\[C@@H](C)[C@H](OC)COC(=O)[C@H]2CCCN2C(=O)C/C=C\[C@@H]1C | / | -0.2%[12.9 µM] | / | / | / | /
O=C(COc1ccc(F)cc1)Nc1ccccc1OCc1cc(=O)n2ccccc2n1 | / | / | / | -4.2% | / | /
CCCN(CCC)S(=O)(=O)c1ccc(C(=O)Nc2nc3c(s2)CCc2ccccc2-3)cc1 | -7.3 | -0.3% | 7.6% | -8.2% | 18.7% | -1.9
COc1ccc2c(c1)Cc1sc(NC(=O)c3ccco3)nc1-2 | 61.7* | / | 0.9% | -17.9% | -11.9% | 74.4*
O=C(N/N=C/c1cccc(O)c1)NC1CCCCC1 | 89.3* | 2.9% | 2.5% | -2.9% | -5.0% | 29.7
COC(=O)c1cccc(OCC(O)Cn2cnc3cc(C)c(C)cc32)c1 (centres undefined) | -11.1 | -4.6% | 19.2% | -4.9% | -7.1% | 5.4
CCOC(=O)CNC(=O)CSc1cc(C)nc2ccc(OC)cc12 | 72.5* | 2.6% | ? | 2.7% | -17.5% | 28.7*
O=C(N/N=C/c1ccc(F)cc1)c1ccncc1 | / | -5.3% | -3.5% | -7.6% | -11.2% | -0.4
Cc1cc(OCC(F)(F)C(F)(F)C(F)(F)C(F)F)nc(N)n1 | 77.8* | / | -0.9% | -1.2% | -9.5% | 46.4*
Cc1ccc(S(=O)(=O)/N=C2\C=C(Nc3ccc(O)cc3)C(=O)c3ccccc32)cc1 | / | / | / | -25.7% | -25.2% | /
O=[N+]([O-])c1cc(/C=N/N2CCN(Cc3ccccc3)CC2)ccc1Cl | -6.4 | 0.5% | -3.3% | -3.3% | -6.0% | -0.8
COc1ccc(COc2cccnc2N)cc1 | 56.4* | -3.7% | -12.1% | -3.8% | -7.2% | 35.3*
Cc1ccc(CN2CCN(/N=C/c3ccc(C)s3)CC2)cc1 | -13.7 | 2.9% | -1.5% | -9.7% | -1.1% | -2.9
SMILES | Shiga inhibitor | Giardia FBPA inh | LmPK inhibitor | Tb PYK inh | RE007 growth inh | CHX counter
c1coc(-c2nnc3sc(Cc4cccs4)nn23)c1 | 30.4 | -6.9% | 0.0% | ? | 12.2% | 11.9
COc1ccc(C(=O)Nn2c(SCC(=O)c3ccc(Cl)cc3)nc3ccccc3c2=O)cc1 | 22.3 | 5.7% | 3.2% | 2.9% | -2.1% | 16.8*
Cc1ccc(C2=NNC(C(O)C(O)C(O)CO)S2)cc1 (centres undefined) | 60.5* | 3.1% | -0.2% | -12.3% | -12.2% | 56.7*
COc1ccc(-c2nn(-c3ccccc3)cc2C=O)cc1[N+](=O)[O-] | -6.1 | -1.1% | -8.7% | 19.4% | -12.7% | 0.6
COc1ccccc1N1CCN(Cc2ccc(O)c3ncccc23)CC1 | 20.1 | ? | -6.3% | -3.1% | ? | 20.9*
COC(=O)CSc1nc2cc(OC)ccc2cc1C#N | 68.0* | 6.7% | 1.1% | 5.6% | -12.5% | 53.0*
COc1ccccc1/C=C1\SC(=S)N(CCC(=O)N2CCCCC2CCO)C1=O (centres undefined) | -1.7 | -0.2% | 8.1% | -3.9% | 14.2% | -4.8
O=C(CSc1nc2cc(Cl)ccc2o1)c1cccs1 | 43.4 | -9.6% | 6.1% | -5.2% | ? | 23.2*
CN1CCN(C(=O)c2ccccc2-c2nc(-c3ccc(Cl)cc3)no2)CC1 | 39.7 | 4.3% | -0.6% | -2.6% | -19.1% | 15.8
CN(C)c1ccc(NC(=O)CSc2nnc(-c3cnccn3)n2C)cc1 | 37.0 | 2.8% | 1.1% | -0.5% | -7.2% | 13.2*
CN1CCN(C(=O)c2ccc(COc3cc(Cl)ccc3Cl)o2)CC1 | -13.0 | 5.7% | 3.7% | 4.6% | 5.0% | -8.8
COc1ccc(N2CCN(C(=O)Nc3cccc(C(F)(F)F)c3)CC2)cc1 | -8.5 | 0.4% | 0.2% | 0.9% | 4.8% | -2.1
Cc1ccc(NC2=C/C(=N/S(=O)(=O)c3cccs3)c3ccccc3C2=O)cc1 | 145.0* | ? | -7.8% | -14.6% | -19.2% | 47.5*
O=C(O)CC/C=C\CC[C@@H]1[C@@H](N2CCCCC2)[C@@H](O)C[C@@H]1OCc1ccc(-c2ccccc2)cc1 | / | / | / | -5.8% | / | /
COCCn1c(C)cc(C(=O)COC(=O)Cc2n[nH]c(=O)c3ccccc23)c1C | / | / | / | 4.1% | 20.3% | /
Cc1ccc(-c2c(C(=O)N3CCN(c4cccc(C)c4C)CC3)oc(=O)c3ccccc23)cc1 | / | / | / | 0.9% | / | /
Cc1cccc(CSc2cccc3cccnc23)c1 | 152.4* | -17.6% | -5.9% | -21.8% | ? | 60.5*
O=S(=O)(c1ccc(F)cc1)c1nc(-c2ccco2)oc1Nc1ccccc1 | 113.7* | -2.3% | -1.1% | 7.5% | -14.5% | 49.9*
NS(=O)(=O)c1ccc(-c2ccc(C=C3C(=O)NC(=O)NC3=O)o2)cc1 | -5.6 | -5.4% | -14.3% | 10µM* | 12.1% | 1.0
COc1cc(/C=C(\C#N)C(=O)Nc2ccccc2)ccc1OCCN1CCOCC1 | 44.9* | 0.9% | -0.7% | -4.7% | -2.7% | 26.5*
CC(/C=C/c1cccc([N+](=O)[O-])c1)=N\NC(=O)c1ccncc1 | 14.5 | 8.4% | -3.3% | -11.5% | -15.5% | -0.5
Cc1nc2ccccn2c1C(=O)N/N=C/c1cc(C)n(-c2ccc(Br)cc2)c1C | 28.8 | -5.3% | -1.1% | 2.3% | -18.2% | 15.9*
O=C(Nc1ccccc1F)c1ccc(Cn2nc(N3CCN(c4ccccc4)CC3)ccc2=O)o1 | / | / | / | -0.2% | / | /
